Data as given in publication PMC7862700, “An all-to-all approach to the identification of sequence-specific readers for epigenetic DNA modifications on cytosine”.

Experiments:
Assay in all cases: DAPPL (digital affinity profiling via proximity ligation, sequencing); 10 mM Tris-HCl pH 7.5, 50 mM NaCl, 1 mM DTT, 4% glycerol, room temperature, 30 min; GST-TFs on glutathione beads, 16-mer random dsDNA library, 0.1% formaldehyde crosslink after washing; high values mean tight binding
FEV = biological target: T1, FEV (Homo sapiens, UniProt Q99581 1-238); conditions: protein: recombinant; tags: N-terminal GST; dsDNA, one strand shown
T1 sequence: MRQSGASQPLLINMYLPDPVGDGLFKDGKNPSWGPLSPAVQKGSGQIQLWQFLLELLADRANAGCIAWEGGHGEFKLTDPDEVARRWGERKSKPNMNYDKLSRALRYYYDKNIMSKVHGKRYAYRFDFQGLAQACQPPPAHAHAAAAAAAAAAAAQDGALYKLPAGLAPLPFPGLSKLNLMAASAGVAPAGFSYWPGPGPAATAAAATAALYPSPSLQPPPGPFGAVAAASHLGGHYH
Method in brief: (§1)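 Human transcription factors were made in yeast as GST fusions, captured on glutathione beads and barcoded with DNA. With a tag-only sample included, the pool was incubated with 200 nmole of a random double-stranded 16-mer DNA library in Tris/NaCl/DTT/glycerol buffer at room temperature for 30 min, then crosslinked with 0.1% formaldehyde after washing, ligated by proximity, amplified and sequenced. For binding signal, each hexamer's read frequency for a factor is divided by its frequency for the tag-only sample.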

ETV5 = ETV5 (Homo sapiens, UniProt P41161 1-510); conditions: protein: recombinant; tags: N-terminal GST; dsDNA, one strand shown
Method in brief: as §1

HSF1 = HSF1 (Homo sapiens, UniProt Q00613 1-529); conditions: protein: recombinant; tags: N-terminal GST; chain copies: 3; dsDNA, one strand shown
Method in brief: as §1

SPIC = biological target: T2, SPIC (Homo sapiens, UniProt Q8N5J4 1-248); conditions: protein: recombinant; tags: N-terminal GST; dsDNA, one strand shown
T2 sequence: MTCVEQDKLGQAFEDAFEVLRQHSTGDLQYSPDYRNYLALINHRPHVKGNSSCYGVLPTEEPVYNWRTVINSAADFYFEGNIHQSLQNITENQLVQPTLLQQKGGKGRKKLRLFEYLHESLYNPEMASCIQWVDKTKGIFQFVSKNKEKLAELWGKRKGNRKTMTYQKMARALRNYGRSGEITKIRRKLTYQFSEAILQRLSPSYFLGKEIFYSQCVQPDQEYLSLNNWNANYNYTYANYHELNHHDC
Method in brief: as §1

ELF4 = ELF4 (Homo sapiens, UniProt Q99607 1-663); conditions: protein: recombinant; tags: N-terminal GST; dsDNA, one strand shown
Method in brief: as §1

ELK4 = biological target: T3, ELK4 (Homo sapiens, UniProt P28324-2 1-405); conditions: protein: recombinant; tags: N-terminal GST; dsDNA, one strand shown
T3 sequence: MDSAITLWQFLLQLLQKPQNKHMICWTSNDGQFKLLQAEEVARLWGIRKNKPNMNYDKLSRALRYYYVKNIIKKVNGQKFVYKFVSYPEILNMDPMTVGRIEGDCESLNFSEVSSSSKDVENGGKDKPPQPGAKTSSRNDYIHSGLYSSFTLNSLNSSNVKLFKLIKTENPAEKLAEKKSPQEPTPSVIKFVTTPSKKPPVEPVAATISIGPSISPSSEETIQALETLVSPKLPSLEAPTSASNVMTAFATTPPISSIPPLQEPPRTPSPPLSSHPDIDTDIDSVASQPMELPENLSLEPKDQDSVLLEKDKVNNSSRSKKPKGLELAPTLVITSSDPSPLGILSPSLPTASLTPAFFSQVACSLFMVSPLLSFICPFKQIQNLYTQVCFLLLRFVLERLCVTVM
Method in brief: as §1

ETV2 = biological target: T4, ETV2 (Homo sapiens, UniProt O00321 1-342); conditions: protein: recombinant; tags: N-terminal GST; dsDNA, one strand shown
T4 sequence: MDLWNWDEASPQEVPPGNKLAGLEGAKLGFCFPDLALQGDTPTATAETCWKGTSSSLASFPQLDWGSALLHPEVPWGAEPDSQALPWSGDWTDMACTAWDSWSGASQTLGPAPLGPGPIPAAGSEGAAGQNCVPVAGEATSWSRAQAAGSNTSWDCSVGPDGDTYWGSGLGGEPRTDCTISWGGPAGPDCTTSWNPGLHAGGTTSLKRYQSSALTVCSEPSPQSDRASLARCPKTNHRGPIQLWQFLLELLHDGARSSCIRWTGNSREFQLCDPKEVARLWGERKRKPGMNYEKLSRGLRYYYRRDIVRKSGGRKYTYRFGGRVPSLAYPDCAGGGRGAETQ
Method in brief: as §1

ELF3 = biological target: T5, ELF3 (Homo sapiens, UniProt P78545 1-371); conditions: protein: recombinant; tags: N-terminal GST; dsDNA, one strand shown
T5 sequence: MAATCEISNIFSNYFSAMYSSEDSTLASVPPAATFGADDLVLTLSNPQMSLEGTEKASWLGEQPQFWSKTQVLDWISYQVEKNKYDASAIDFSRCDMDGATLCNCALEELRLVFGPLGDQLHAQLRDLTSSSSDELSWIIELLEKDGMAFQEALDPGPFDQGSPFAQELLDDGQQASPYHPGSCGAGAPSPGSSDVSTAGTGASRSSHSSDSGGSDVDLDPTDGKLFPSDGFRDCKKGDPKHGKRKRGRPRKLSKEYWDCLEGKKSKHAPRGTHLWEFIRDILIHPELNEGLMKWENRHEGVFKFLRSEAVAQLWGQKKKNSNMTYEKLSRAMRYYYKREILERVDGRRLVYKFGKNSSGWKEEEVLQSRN
Method in brief: as §1

CRX = CRX (Homo sapiens, UniProt O43186 1-299); conditions: protein: recombinant; tags: N-terminal GST; dsDNA, one strand shown
Method in brief: as §1

ETV1 = ETV1 (Homo sapiens, UniProt P50549 1-477); conditions: protein: recombinant; tags: N-terminal GST; dsDNA, one strand shown
Method in brief: as §1

ERF = biological target: T6, ERF (Homo sapiens, UniProt P50548 1-548); conditions: protein: recombinant; tags: N-terminal GST; dsDNA, one strand shown
T6 sequence: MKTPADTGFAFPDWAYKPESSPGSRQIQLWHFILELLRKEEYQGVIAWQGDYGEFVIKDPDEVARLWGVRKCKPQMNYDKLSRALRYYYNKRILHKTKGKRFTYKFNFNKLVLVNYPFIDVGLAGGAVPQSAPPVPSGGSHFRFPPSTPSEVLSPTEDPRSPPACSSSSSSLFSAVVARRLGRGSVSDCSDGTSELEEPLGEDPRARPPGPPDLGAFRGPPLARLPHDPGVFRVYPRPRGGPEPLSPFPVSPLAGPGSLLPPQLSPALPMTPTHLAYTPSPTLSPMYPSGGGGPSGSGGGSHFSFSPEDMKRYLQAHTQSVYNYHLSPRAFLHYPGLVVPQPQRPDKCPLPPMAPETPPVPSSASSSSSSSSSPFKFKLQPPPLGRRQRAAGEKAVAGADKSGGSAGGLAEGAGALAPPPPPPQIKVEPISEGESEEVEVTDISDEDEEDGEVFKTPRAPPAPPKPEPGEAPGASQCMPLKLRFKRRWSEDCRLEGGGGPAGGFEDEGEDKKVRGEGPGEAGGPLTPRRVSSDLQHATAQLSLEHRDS
Method in brief: as §1

ETV3L = biological target: T7, ETV3L (Homo sapiens, UniProt Q6ZN32 1-361); conditions: protein: recombinant; tags: N-terminal GST; dsDNA, one strand shown
T7 sequence: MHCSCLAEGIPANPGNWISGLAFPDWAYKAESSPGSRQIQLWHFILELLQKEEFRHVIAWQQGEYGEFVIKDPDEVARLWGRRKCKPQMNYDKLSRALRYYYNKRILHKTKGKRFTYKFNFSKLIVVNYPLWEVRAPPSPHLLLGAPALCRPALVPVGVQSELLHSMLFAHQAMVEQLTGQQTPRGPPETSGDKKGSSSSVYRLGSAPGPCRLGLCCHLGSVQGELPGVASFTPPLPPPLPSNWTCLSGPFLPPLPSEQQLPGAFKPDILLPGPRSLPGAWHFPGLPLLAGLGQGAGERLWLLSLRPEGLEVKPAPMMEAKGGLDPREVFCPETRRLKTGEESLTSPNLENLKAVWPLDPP
Method in brief: as §1

ETS2 = biological target: T8, ETS2 (Homo sapiens, UniProt P15036 1-469); conditions: protein: recombinant; tags: N-terminal GST; dsDNA, one strand shown
T8 sequence: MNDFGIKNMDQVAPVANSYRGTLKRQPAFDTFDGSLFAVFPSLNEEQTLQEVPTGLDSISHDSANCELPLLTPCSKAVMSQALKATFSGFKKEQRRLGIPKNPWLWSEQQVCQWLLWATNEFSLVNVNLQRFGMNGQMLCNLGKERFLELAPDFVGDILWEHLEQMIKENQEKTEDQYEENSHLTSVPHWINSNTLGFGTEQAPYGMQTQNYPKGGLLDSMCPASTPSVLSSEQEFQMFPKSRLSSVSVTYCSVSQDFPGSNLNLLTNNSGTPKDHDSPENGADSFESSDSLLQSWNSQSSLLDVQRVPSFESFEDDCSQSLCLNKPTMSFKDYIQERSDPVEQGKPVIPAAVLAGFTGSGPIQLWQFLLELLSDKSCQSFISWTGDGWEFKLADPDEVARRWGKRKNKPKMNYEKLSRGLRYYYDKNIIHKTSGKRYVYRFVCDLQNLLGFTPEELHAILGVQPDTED
Method in brief: as §1

SPDEF = biological target: T9, SPDEF (Homo sapiens, UniProt O95238 1-335); conditions: protein: recombinant; tags: N-terminal GST; dsDNA, one strand shown
T9 sequence: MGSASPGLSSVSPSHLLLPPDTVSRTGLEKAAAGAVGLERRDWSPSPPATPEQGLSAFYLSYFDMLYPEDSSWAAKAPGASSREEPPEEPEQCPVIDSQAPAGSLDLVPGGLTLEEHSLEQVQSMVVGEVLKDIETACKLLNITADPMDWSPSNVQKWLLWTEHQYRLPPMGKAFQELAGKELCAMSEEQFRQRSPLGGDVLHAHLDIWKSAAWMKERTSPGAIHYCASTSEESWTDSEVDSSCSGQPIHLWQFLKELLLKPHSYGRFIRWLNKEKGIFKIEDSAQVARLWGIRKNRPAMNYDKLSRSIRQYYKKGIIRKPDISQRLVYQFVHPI
Method in brief: as §1

ETV7 = biological target: T10, ETV7 (Homo sapiens, UniProt Q9Y603 1-341); conditions: protein: recombinant; tags: N-terminal GST; dsDNA, one strand shown
T10 sequence: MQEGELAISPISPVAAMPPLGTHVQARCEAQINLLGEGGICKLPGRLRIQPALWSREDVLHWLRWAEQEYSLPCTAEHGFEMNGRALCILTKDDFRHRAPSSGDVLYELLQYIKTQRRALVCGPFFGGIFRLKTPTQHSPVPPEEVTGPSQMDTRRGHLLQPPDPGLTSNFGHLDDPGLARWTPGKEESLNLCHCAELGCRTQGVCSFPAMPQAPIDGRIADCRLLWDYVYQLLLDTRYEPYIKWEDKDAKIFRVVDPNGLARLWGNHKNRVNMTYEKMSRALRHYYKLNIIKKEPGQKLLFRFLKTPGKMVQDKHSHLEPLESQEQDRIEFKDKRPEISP
Method in brief: as §1

ELF5 = biological target: T11, ELF5 (Homo sapiens, UniProt Q9UKW6-2 1-255); conditions: protein: recombinant; tags: N-terminal GST; dsDNA, one strand shown
T11 sequence: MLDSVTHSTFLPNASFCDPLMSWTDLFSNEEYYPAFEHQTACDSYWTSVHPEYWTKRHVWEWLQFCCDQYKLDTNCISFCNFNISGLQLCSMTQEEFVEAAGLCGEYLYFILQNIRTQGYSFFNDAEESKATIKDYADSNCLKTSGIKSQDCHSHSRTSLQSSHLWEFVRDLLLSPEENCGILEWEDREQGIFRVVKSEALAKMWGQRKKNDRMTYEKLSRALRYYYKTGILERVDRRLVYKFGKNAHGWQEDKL
Method in brief: as §1

ETV3 = biological target: T12, ETV3 (Homo sapiens, UniProt P41162-2 1-143); conditions: protein: recombinant; tags: N-terminal GST; dsDNA, one strand shown
T12 sequence: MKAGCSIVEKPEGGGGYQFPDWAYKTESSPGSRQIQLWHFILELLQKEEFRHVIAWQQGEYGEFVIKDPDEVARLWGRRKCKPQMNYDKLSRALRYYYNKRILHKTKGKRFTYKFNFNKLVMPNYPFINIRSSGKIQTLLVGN
Method in brief: as §1

ETV6 = ETV6 (Homo sapiens, UniProt P41212 1-452); conditions: protein: recombinant; tags: N-terminal GST; dsDNA, one strand shown
Method in brief: as §1

ETV1, sequence (P50549 whole entry): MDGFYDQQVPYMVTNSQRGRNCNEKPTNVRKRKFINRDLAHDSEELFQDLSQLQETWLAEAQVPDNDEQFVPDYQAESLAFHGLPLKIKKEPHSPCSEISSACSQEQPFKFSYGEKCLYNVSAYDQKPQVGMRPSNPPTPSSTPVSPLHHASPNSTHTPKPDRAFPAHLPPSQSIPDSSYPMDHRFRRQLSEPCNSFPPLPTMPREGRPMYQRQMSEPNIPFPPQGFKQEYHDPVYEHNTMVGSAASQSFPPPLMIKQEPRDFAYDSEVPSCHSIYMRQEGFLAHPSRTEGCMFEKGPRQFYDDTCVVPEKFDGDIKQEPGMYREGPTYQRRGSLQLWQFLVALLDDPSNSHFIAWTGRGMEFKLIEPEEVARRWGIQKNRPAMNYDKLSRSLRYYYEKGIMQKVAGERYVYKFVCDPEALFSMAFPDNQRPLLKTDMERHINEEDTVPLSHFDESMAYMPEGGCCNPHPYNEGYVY
HSF1, sequence (Q00613 whole entry): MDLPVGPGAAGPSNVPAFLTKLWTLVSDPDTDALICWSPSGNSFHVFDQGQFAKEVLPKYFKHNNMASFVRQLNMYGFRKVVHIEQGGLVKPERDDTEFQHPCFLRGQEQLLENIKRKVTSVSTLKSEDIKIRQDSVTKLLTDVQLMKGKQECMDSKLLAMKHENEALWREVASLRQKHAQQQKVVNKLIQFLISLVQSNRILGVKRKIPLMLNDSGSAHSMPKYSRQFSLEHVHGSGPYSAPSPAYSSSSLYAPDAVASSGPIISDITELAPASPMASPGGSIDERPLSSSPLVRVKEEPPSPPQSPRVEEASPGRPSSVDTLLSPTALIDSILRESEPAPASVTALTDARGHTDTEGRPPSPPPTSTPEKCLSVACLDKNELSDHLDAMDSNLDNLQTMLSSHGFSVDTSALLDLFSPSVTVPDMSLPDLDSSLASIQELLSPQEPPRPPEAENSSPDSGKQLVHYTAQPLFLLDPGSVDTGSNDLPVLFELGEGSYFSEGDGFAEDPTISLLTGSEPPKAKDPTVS
CRX, sequence (O43186 whole entry): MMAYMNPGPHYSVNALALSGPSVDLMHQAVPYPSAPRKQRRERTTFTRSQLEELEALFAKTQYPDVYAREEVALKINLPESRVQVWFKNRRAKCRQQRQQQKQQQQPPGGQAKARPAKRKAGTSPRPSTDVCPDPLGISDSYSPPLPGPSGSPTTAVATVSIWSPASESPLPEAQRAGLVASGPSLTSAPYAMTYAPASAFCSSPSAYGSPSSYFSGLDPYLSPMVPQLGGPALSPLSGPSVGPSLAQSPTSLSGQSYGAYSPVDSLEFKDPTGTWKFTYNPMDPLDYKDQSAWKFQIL
ELF4, sequence (Q99607 whole entry): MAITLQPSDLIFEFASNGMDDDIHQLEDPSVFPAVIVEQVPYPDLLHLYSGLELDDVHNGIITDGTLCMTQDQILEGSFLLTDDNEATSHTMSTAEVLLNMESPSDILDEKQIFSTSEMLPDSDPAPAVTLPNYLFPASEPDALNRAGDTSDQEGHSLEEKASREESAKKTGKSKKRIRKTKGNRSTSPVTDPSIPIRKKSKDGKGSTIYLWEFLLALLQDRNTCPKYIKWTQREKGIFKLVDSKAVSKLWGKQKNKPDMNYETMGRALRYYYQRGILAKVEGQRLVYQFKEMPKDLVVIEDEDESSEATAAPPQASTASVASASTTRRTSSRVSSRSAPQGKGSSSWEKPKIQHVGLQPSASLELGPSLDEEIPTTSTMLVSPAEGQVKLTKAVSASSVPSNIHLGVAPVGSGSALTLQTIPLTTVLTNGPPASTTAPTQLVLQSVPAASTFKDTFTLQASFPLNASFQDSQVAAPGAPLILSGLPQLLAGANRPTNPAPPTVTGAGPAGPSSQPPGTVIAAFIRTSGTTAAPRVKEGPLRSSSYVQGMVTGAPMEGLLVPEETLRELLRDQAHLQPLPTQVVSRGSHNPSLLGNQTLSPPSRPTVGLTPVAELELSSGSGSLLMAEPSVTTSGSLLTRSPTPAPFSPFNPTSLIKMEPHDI
ETV5, sequence (P41161 whole entry): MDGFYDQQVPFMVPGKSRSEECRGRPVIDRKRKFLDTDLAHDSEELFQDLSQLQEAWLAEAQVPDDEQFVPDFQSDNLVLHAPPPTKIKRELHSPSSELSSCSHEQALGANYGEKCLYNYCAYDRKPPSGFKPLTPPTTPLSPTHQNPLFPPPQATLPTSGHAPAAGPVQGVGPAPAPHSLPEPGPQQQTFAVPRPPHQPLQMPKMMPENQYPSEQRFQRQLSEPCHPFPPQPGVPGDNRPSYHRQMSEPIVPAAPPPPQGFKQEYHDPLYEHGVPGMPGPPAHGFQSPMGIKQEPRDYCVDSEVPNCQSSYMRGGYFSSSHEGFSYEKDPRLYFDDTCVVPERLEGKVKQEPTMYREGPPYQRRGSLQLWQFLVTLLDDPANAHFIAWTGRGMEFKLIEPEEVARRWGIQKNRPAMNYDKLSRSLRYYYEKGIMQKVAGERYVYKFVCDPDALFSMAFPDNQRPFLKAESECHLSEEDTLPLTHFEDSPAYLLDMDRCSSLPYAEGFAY
ETV6, sequence (P41212 whole entry): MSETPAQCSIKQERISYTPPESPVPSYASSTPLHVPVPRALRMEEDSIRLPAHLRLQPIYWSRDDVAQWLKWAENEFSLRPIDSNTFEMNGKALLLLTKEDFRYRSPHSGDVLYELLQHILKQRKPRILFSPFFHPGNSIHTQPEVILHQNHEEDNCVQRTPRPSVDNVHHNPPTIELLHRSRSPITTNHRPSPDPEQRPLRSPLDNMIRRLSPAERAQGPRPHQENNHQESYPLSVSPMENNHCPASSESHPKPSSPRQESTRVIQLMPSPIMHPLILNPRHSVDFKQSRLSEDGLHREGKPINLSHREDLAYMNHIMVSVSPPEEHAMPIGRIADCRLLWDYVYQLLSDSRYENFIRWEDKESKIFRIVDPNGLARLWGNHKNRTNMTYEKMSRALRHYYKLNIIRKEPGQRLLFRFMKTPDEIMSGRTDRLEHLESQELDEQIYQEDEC

**Q.** Which results are given for ACTACC?
**A.** binding signal (FEV): 1.55 fold enrichment (6-mer frequency, TF over GST control); binding signal (ETV5): 1.64 fold enrichment (6-mer frequency, TF over GST control); binding signal (HSF1): 1.09 fold enrichment (6-mer frequency, TF over GST control); binding signal (SPIC): 1.58 fold enrichment (6-mer frequency, TF over GST control); binding signal (ELF4): 1.66 fold enrichment (6-mer frequency, TF over GST control); binding signal (ELK4): 1.59 fold enrichment (6-mer frequency, TF over GST control); binding signal (ETV2): 1.72 fold enrichment (6-mer frequency, TF over GST control); binding signal (ELF3): 1.58 fold enrichment (6-mer frequency, TF over GST control); binding signal (CRX): 1.1 fold enrichment (6-mer frequency, TF over GST control); binding signal (ETV1): 1.59 fold enrichment (6-mer frequency, TF over GST control); binding signal (ERF): 1.72 fold enrichment (6-mer frequency, TF over GST control); binding signal (ETV3L): 1.6 fold enrichment (6-mer frequency, TF over GST control); binding signal (ETS2): 1.7 fold enrichment (6-mer frequency, TF over GST control); binding signal (SPDEF): 1.61 fold enrichment (6-mer frequency, TF over GST control); binding signal (ETV7): 1.55 fold enrichment (6-mer frequency, TF over GST control); binding signal (ELF5): 1.76 fold enrichment (6-mer frequency, TF over GST control); binding signal (ETV3): 1.7 fold enrichment (6-mer frequency, TF over GST control); binding signal (ETV6): 1.74 fold enrichment (6-mer frequency, TF over GST control)
